These results are taken from PMC5540273 (PLoS ONE, 2017).

Test systems include LRRK2; LTK; LYN; MAK; MAP3K15; MAP3K1; MAP3K2.
What all share (conditions): concentration: 1 μM, replicates: in singlicate; n = 1
Another test relates to T1, LKB1.
T1 construct: gene STK11

The test system of a further test is T2, LOK.
T2 construct: gene STK10

The test system of a further test is T3, LZK.
T3 construct: gene MAP3K13
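Note: KINOMEscan kinase panel screen.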

Take `Clc1cccc(-c2nc(Nc3ccncc3)c3ccccc3n2)c1` [GW873004]: the “%Inh” value in the test with LKB1 is on record as 28%; in the test on LOK, 59%; with LRRK2 it was 0%; in the test on LTK, 6%; in the test with LYN it was 0%; in the test with LZK it was 0%. Besides, the “%Inh” value in the test on MAK, in the test with MAP3K15, in the test on MAP3K1 and in the test on MAP3K2 was 0% in each case.
On to `COC(=O)c1c(-c2ccccc2)c2cc(Cl)ccc2c(=O)n1Cc1ccc(S(C)(=O)=O)cc1`, for which the “%Inh” value in the test on LKB1 worked out at 0%; in the test on LOK it was 4%; with LRRK2 it was 2%; in the test with LTK, 0%; in the test with LYN, 20%; in the test with LZK it was 0%. The “%Inh” value in the test with MAK was found to be 5%; with MAP3K15, 20%; in the test on MAP3K1, 0%; in the test on MAP3K2, 0%.
With `O=C(Nc1ccccc1F)NC1CCN(c2ccnc(Nc3ccc(F)cc3)n2)C1` (centres unmarked) [GSK1379722], the “%Inh” value in the test on LKB1 came to 0%; in the test on LOK it was 0%; with LRRK2, 39%; with LTK it was 0%; with LYN it was 0%; with LZK, 23%. The “%Inh” value came to 12% in the test with MAK, 0% in the test with MAP3K15, 5% in the test with MAP3K1 and 1% in the test with MAP3K2.
Take `Cn1ccc2ncnc(Nc3ccc(Oc4cccc(Cl)c4)c(Cl)c3)c21`: the “%Inh” value was determined as 0% with LKB1; 55% in the test on LOK; 5% in the test on LRRK2; 11% with LTK; 4% in the test with LYN; 0% in the test on LZK. For the same compound, the “%Inh” value turned out to be 26% in the test on MAK, 11% with MAP3K15, 29% in the test with MAP3K1 and 17% in the test on MAP3K2.
As for `Fc1cccc(COc2ccc(Nc3ncnc4cc[nH]c34)cc2Cl)c1`, the “%Inh” value with LKB1 is recorded as 0%; in the test on LOK it was 29%; with LRRK2, 9%; with LTK, 18%; with LYN, 0%; with LZK, 20%. The “%Inh” value with MAK is on record as 9%; in the test on MAP3K15, 50%; in the test with MAP3K1, 21%; with MAP3K2, 11%.
In the case of `COc1ccc(NC(=O)c2ccc(-c3cc(-c4nnc(C)o4)ccc3C)cc2)cc1` [GW595885], the “%Inh” value in the test on LKB1 was found to be 0%; with LOK, 0%; with LRRK2, 42%; in the test with LTK, 0%; in the test with LYN, 32%; with LZK it was 12%. The “%Inh” value in the test on MAK was found to be 47%; in the test on MAP3K15 it was 0%; with MAP3K1 it was 2%; with MAP3K2, 1%.
As for `NC(=O)c1sc(-n2cnc3ccccc32)cc1OCc1ccccc1F` [GSK1024306], the “%Inh” value in the test with LKB1 is recorded as 0%; with LOK, 63%; with LRRK2, 29%; in the test with LTK it was 5%; in the test on LYN, 0%; in the test on LZK it was 27%. Also, the “%Inh” value in the test with MAK came to 13%; in the test with MAP3K15 it was 0%; with MAP3K1, 59%; with MAP3K2, 0%.
For `C[C@H]1CC[C@@H](C(=O)Nc2ccccc2)CN1c1cc(-c2ccc3c(N)n[nH]c3c2)nc(N)n1` [GSK2283293], the “%Inh” value came to 15% in the test with LKB1; 0% with LOK; 0% in the test on LRRK2; 0% in the test with LTK; 0% in the test with LYN; 0% with LZK. Moreover, the “%Inh” value is listed as 12% in the test with MAK, 0% with MAP3K15, 0% in the test on MAP3K1 and 0% in the test on MAP3K2.
Consider `COc1ccc(Nc2nccc(N3CCC(NC(=O)c4cccc(NC(C)=O)c4)C3)n2)cc1` (centres unmarked) [GSK1379732], for which the “%Inh” value was 22% in the test on LKB1; 0% in the test with LOK; 0% in the test with LRRK2; 0% with LTK; 0% with LYN; 46% with LZK. Moreover, the “%Inh” value in the test on MAK is on record as 14%; in the test with MAP3K15, 0%; in the test with MAP3K1 it was 0%; in the test on MAP3K2, 0%.
`CN1c2ccc(-c3ccc(C(=O)NCCO)cc3)cc2-c2[nH]ncc2S1(=O)=O`: the “%Inh” value in the test with LKB1 is on record as 21%; in the test with LOK, 31%; in the test with LRRK2 it was 73%; with LTK, 9%; in the test on LYN, 22%; with LZK it was 0%. Also, the “%Inh” value with MAK is 0%; in the test on MAP3K15 it was 11%; in the test on MAP3K1, 9%; in the test on MAP3K2, 36%.
Regarding `Oc1ccc2ncnc(Nc3ccc(OCc4ccccc4)cc3)c2c1` [GI262866], the “%Inh” value is 0% in the test with LKB1; 0% with LOK; 48% with LRRK2; 82% with LTK; 0% with LYN; 0% in the test with LZK. Also, the “%Inh” value with MAK is given as 13%; in the test on MAP3K15 it was 20%; with MAP3K1, 5%; in the test with MAP3K2, 0%.
As for `Nc1nc(-c2cccnc2)c(-c2ccnc3ccccc23)s1` [GW684083], the “%Inh” value in the test with LKB1 is 15%; in the test on LOK it was 0%; in the test on LRRK2 it was 0%; with LTK, 0%; in the test on LYN, 72%; in the test on LZK, 14%. In addition, the “%Inh” value is recorded as 10% in the test on MAK, 0% in the test on MAP3K15, 6% in the test on MAP3K1 and 0% with MAP3K2.
In the case of `OCCOCCn1ccc2ncnc(Nc3ccc(Oc4cccc(Cl)c4)c(Cl)c3)c21`, the “%Inh” value in the test with LKB1 worked out at 24%; in the test with LOK, 74%; in the test on LRRK2, 0%; in the test with LTK, 0%; in the test on LYN it was 19%; with LZK, 0%. In addition, the “%Inh” value with MAK, in the test on MAP3K15, with MAP3K1 and with MAP3K2 was 0% throughout.
Consider `O=c1cc(N2CCOCC2)nc2n(Cc3cccc(Cl)c3)ccn12` [GSK2296823], for which the “%Inh” value in the test on LKB1 stood at 0%; with LOK, 0%; in the test on LRRK2 it was 35%; in the test with LTK it was 0%; in the test with LYN, 0%; in the test on LZK, 0%. The “%Inh” value with MAK is on record as 0%; with MAP3K15 it was 11%; with MAP3K1, 6%; in the test with MAP3K2, 8%.
Turning to `N#Cc1ccc(Oc2ccc(Nc3ncnc4cc[nH]c34)cc2Cl)cc1`, the “%Inh” value with LKB1 is reported as 29%; with LOK, 18%; in the test on LRRK2 it was 0%; in the test with LTK, 6%; in the test on LYN, 0%; in the test with LZK it was 0%. Besides, the “%Inh” value amounted to 13% in the test with MAK, 43% in the test with MAP3K15, 0% in the test with MAP3K1 and 9% in the test with MAP3K2.
As to `CC(=O)Nc1n[nH]c2ncc(-c3ccccc3)cc12` [SB-548492], the “%Inh” value was 25% in the test on LKB1; 0% with LOK; 0% with LRRK2; 5% in the test on LTK; 0% in the test with LYN; 0% in the test with LZK. The “%Inh” value in the test on MAK was determined as 51%; in the test with MAP3K15, 11%; in the test on MAP3K1 it was 27%; with MAP3K2, 16%.
In the case of `Cl.Cn1ccc(-c2cccc(Nc3ccnc4cc(-c5nccs5)ccc34)c2)n1` [GW525701], the “%Inh” value in the test with LKB1 worked out at 0%; with LOK, 72%; with LRRK2, 0%; in the test on LTK, 0%; with LYN it was 0%; with LZK it was 48%. Besides, the “%Inh” value with MAK is listed as 0%; in the test on MAP3K15 it was 0%; in the test with MAP3K1, 10%; with MAP3K2, 0%.
